Reference: ChEMBL document CHEMBL3988442, “University of Dundee, Small-Polar-MMV Screening Library” (2021)

Columns and labels:
[1] = biological target: T1, Aspartate--tRNA(Asp/Asn) ligase (Mycobacterium tuberculosis (strain ATCC 25618 / H37Rv)) (UniProt P9WFW3); assay: Assay for Asp RNA synthetase-1 from Mycobacterium tuberculosis; format: functional; set-up: scale not given: direction of the effect not stated beside the values; settings: 30 µM; also: in the data most compounds retested in dose-response had high values
T1 sequence (whole entry): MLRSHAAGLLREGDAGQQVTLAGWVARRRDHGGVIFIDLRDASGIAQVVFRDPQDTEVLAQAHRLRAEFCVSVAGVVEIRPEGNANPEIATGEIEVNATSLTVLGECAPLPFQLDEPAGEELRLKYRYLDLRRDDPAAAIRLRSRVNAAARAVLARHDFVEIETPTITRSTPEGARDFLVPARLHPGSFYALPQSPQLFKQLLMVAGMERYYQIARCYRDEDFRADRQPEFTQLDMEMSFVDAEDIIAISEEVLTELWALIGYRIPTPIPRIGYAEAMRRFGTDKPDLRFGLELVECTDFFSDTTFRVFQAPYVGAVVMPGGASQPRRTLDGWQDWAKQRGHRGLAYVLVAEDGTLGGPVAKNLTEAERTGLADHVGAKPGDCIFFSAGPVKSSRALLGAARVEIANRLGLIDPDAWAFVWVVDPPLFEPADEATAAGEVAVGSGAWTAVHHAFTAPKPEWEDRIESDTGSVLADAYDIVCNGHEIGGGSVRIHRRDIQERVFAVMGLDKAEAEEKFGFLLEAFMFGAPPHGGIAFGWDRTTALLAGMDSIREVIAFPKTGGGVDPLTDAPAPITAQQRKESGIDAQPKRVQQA

[2] = biological target: Shiga toxin 2 (Escherichia coli O157:H7) (UniProt P09385+P09386); assay: E. coli 0.157:H7 Shiga Toxin SOP - stx2 screening assay; format: functional; set-up: scale not given: direction of the effect not stated beside the values; settings: 30 µM

Compound	Percent Effect [1] [%]	Percent Effect [2] [%]
Cc1cnc2c(c1NCc1ccncc1)c(=O)n(C)c(=O)n2C	-5.41	1.78
CCN(CC)Cc1ccc(C(=O)N2CCN(CC(C)O)CC2)cc1 (stereo not drawn)	0.607	8.97
COc1ccccc1C1CNC(=O)c2nc(-c3ncc[nH]3)[nH]c2C1 (stereo not drawn)	2.38	-14.6
Cc1cnn(CCC(=O)N2CCCC(c3nc(C)no3)C2)c1 (stereo not drawn)	4.08	3.29
CCn1c(CN2CCCC2)nnc1C1CCN(Cc2ccc(C)o2)CC1	-0.695	1.78
CC1c2ncc(CNC(=O)C3CC3)n2CCN1Cc1cnn(C)c1 (stereo not drawn)	7.02	-27.6
O=C(c1ccc(Cl)c(Cl)c1)N1CCCC(n2cncn2)C1 (stereo not drawn)	-2.85	15.6
CNC(=O)CS(=O)(=O)C1CCN(S(=O)(=O)C2CC2)CC1	1.09	-3.71
CCCN1CCCn2nc(CNC(=O)CCc3scnc3C)cc2C1	-0.334	3.64
O=S(=O)(c1cccs1)N1CC[C@H](O)[C@@H]1Cc1ccncc1	-0.474	2.87
Cc1nccnc1N1CCC2(CCCN(C3CCOCC3)C2=O)C1 (stereo not drawn)	-1.21	-27.2
O=C(CC1CCCO1)NCc1ccccc1Cn1cncn1 (stereo not drawn)	-3.17	31.5
CC(C)Nc1nc2c(cc1C(=O)N(C)C)CCNCC2	3.61	-0.0143
Cc1ccc(CNCC2CCc3nnc(C(C)C)n3C2)s1 (stereo not drawn)	-3.31	-22.4
CC(=O)Nc1nc(C2CCN(C(=O)c3cccnc3)CC2)cs1	-8.57	-3.89
O=C(Nc1nc2c(s1)CCC2)c1cccnc1N1CCOCC1	-4.4	-10.3
Cc1noc(C)c1-c1cccc(CC2CCN(C(=O)CCC(=O)O)C2)n1 (stereo not drawn)	-0.313	-17.7
CC(NCc1ccc(F)cc1)c1ccc(OCC(=O)NC2CC2)cc1 (stereo not drawn)	0.888	-19.1
CC(C(=O)Nc1ccc(N2CCCC2)nc1)n1ccnc1 (stereo not drawn)	1.62	-37.2
Cc1nc(C(C)(C)NC(=O)Nc2cccc(C#N)c2)no1	-0.287	-19.6
CNc1nc(CNC(=O)Nc2ccccc2-c2noc(C)n2)cs1	-2.92	13.1
CCCn1ccc(C(=O)N2CCOC(c3nc(-c4cccs4)no3)C2)n1 (stereo not drawn)	0.28	-0.831
COc1ccc2c(c1)OCC(CNC(=O)c1ccc(=O)n(C)c1)C2 (stereo not drawn)	-0.474	0.424
Cc1cnn(CCNCC(O)COc2ccc(Cl)cc2)c1 (stereo not drawn)	-2.57	-37.4
CC(CNC(=O)N1CCN(CC(F)F)CC1)Cc1cccs1 (stereo not drawn)	-1.76	0.53

Compound	Percent Effect [1] [%]	Percent Effect [2] [%]
Cc1ccc(F)c(C(=O)N2CCN(S(C)(=O)=O)[C@@H](C)C2)c1	-2.79	-20.5
COc1cccc(-c2nc(C)c(C(=O)NC(CO)CCSC)s2)c1 (stereo not drawn)	-3.69	-34.8
CO[C@H]1CN(Cc2cccc(C#N)c2)[C@@H]2COC[C@H]12	4.8	-22.2
CCCNC(=O)CN1CCC(C(=O)Nc2cnn(CC)c2)CC1	0.927	20.3
O=C(NCCNc1ncccn1)N1CCCC(C(F)(F)F)C1 (stereo not drawn)	4.41	1.25
CC(C)NC(=O)Nc1ccc(CS(=O)(=O)C(C)(C)C)cc1	0.689	0.4
O=C(c1ccnnc1)N1C[C@@H](OCC2CCOCC2)[C@H]2OCCC[C@H]21	-5.57	-14.6
COCC(=O)N1Cc2cn(C)nc2C(COc2cccnc2)C1 (stereo not drawn)	0.598	-21.7
Cc1ccc(N2CCC3(CCN(C(N)=O)CC3)CC2)nn1	2.03	-2.18
CCC(CC)NC(=O)Cn1nc(C)nc1-c1ccccc1	-2.19	23
O=C1NCCCCC1Sc1nnc(-c2cccnc2)n1C1CC1 (stereo not drawn)	-3.62	7.22
Cc1nc([C@@H]2C[C@@H]3CCN(C(=O)c4occc4C)C[C@H]3O2)no1	10.9	-14.5
Cc1nnc2n1CCN(C(=O)c1cc(Cl)c(Cl)n1C)C2	-1.68	8.23
CC(NCc1c(C(C)C)nn(C)c1N1CCOCC1)C(N)=O (stereo not drawn)	-7.54	-49.6
COC(=O)c1ccc2ccn(CC3CCNC3)c(=O)c2c1 (stereo not drawn)	3.08	-45.4
CC1(C)CC(N2Cc3nc(N)ncc3C2=O)CC(C)(C)N1	7.13	-32.6
CN1CCc2c(C#N)c(NCCCN3CCOCC3)n3cnnc3c2C1	5.9	5.95
CCCS(=O)(=O)NCc1cccnc1OCC	-1.52	-6.28
Cc1c[nH]cc1C(=O)N1CCN(Cc2nc(C(C)C)no2)CC1	-3.47	9.19
COc1ncc(C2(O)CCN(Cc3cccs3)CC2)c(OC)n1	-0.868	-24.4
Cn1cc(C2CCCN2C(=O)Cc2n[nH]c3ccccc23)cn1 (stereo not drawn)	-9.51	-33.7
O=C(NCC(=O)N1CCCCC1)c1ccoc1	6.71	-16.3
O=c1[nH][nH]cc1-c1ccnc(NCCN2CCCC2)n1	5.51	-68.3
O=C(NCC1CC1)[C@H]1CC[C@@H]2[C@@H](CCN2Cc2ccoc2)O1	-5.12	0.319
CC(C)NC(=O)C1CN(C(=O)c2ccc(F)cc2)CC12CCOCC2 (stereo not drawn)	0.581	-56

Compound	Percent Effect [1] [%]	Percent Effect [2] [%]
Cn1ccnc1CN1CCC2(CC1)CC(Oc1cccnc1)C2	0.874	-18.2
CN(C)c1nc2c(c(N3CCC(O)CC3)n1)CN(CC1CCNC1)CC2 (stereo not drawn)	3.47	-11.1
CCC1=N[C@@]2(CC[C@@H]3CN(C(=O)NCc4ccccc4)C[C@@H]32)C(=O)N1	1.75	5.39
Cn1cc(Cl)cc1C(=O)N1CCCN(Cc2cccs2)CC1	-5.24	19.8
CC(C)CN1CCC(C(=O)Nc2cc(C(F)(F)F)c[nH]c2=O)CC1	-2.61	-33.9
CC(C)N1Cc2c(C(=O)N3CCOCC3)nn(C)c2C1	0.382	5.36
CCc1nnc2n1CCN(Cc1nc(-c3ccoc3)no1)C2	-5.61	-17.8
c1ccc(-n2ncc(CN3CCCC3Cn3cccn3)n2)cc1 (stereo not drawn)	-5.28	2.57
CCOC(CC)C(=O)NCCC(=O)N1CCN(c2ncccn2)CC1 (stereo not drawn)	1.17	-0.0687
O=C(c1ccsc1)N1C[C@@H]2C[C@@H](c3nnc(C4CC4)o3)O[C@@H]2C1	6.08	-18.3
CCc1ccc(C(=O)N2CCN(CCS(C)(=O)=O)CC2)o1	-3.52	24.9
CN(Cc1cnn(C)c1)C(=O)NC1CCS(=O)(=O)C1 (stereo not drawn)	-2.67	14.6
O=C(CC1CCCC1)NCCn1ccc(-c2ccncc2)n1	7.45	3.58
Cc1ccc(NC2CCN(C(=O)c3cccc(F)c3F)CC2)nn1	-4.5	-17
Cc1ccoc1C(=O)N1CCO[C@H]2[C@H](OCC3CCOCC3)CC[C@@H]21	-4.72	-15.8
Cc1cc(C(=O)N2C[C@@H]3[C@@H](C2)OCC(=O)N3CC2CC2)no1	9.42	-55.2
Cn1c2c(ccc1=O)CC(NS(C)(=O)=O)CC2 (stereo not drawn)	-0.956	-18
Cc1cc(C2CCCN(C(=O)c3cnccn3)C2)ccn1 (stereo not drawn)	-0.521	-14.3
COCc1nc(C(=O)N2CCCCC2Cn2cccn2)cs1 (stereo not drawn)	1.01	16.6
O=C(c1cccs1)N1CCC(n2nc(-c3ccco3)ccc2=O)CC1	-0.968	6.63
CC(NC(=O)CSCC#N)c1ccccc1 (stereo not drawn)	2.98	13.3
Cc1occc1C(=O)N1CCC2(CC1)C(c1cnn(C)c1)CC(=O)N2C (stereo not drawn)	2.49	-8.78
NC(=O)CSCC(=O)N1CCc2cc(Cl)cc(Cl)c2C1	12.7	-44.7
CN(Cc1ccsc1)C(=O)CN1CCCC1Cn1cccn1 (stereo not drawn)	2.25	-9.42
